Results filed as inconclusive are left out. Active and inactive are the calls of the source. The call rests on the fitted dose curve; in most records, active means well fitted cell-killing curve with a large enough effect; inconclusive means small, poorly fitted or top-dose-only effect, or effect the other way; inactive means no such curve, though single readings can be large or run the other way.
Potency means the concentration at half of the fitted maximal effect.

This experiment in a line: Quantitative High-Throughput drug screen in 47 multiple myeloma cell lines against the NCATS MIPE library collection: FR4_PLB cell viability assay (AID 1918924; further: nearly all actives have a fitted effect of over 35% in size). Conditions: FR4_PLB myeloma cells viability, CellTiter-Glo ATP, 48 h; series mostly up to 45.8 µM. Summed up:
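Primary qHTS used for cherry-picking: cells at 500/well, library compounds for 48 h (37C, 5% CO2), luminescent ATP assay.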
In general terms: In ATP-based viability assays light output follows the ATP content of the culture.
With `CCOc1cc2ncc(C#N)c(Nc3ccc(OCc4ccccn4)c(Cl)c3)c2cc1NC(=O)C=CCN(C)C`, the Potency is 2.35 µM (active).

`Nc1nc(=O)n([C@H]2CSC(CO)O2)cc1F` (stereo partly drawn): the Potency entry is “inactive”.

In the case of `NC(=O)N1CCC(CC(=O)N2CCC([C@H]3c4ncc(Br)cc4CCc4cc(Cl)cc(Br)c43)CC2)CC1`, the Potency was 20.9 µM (active).

On to `COc1cc2c(cc1O)CCC1C2CC[C@@]2(C)C1CC[C@@H]2O` (stereo partly drawn), for which the Potency was 0.743 µM (active).

Take `C#Cc1cccc(Nc2ncnc3cc(OCCOC)c(OCCO)cc23)c1`: the Potency was 7.43 µM (active).

In the case of `CCn1c(=O)c2c(nc(C=Cc3ccc(OC)c(OC)c3)n2C)n(CC)c1=O`, the Potency entry is “inactive”.

In the case of `CCCNS(=O)(=O)Nc1ncnc(OCCOc2ncc(Br)cn2)c1-c1ccc(Br)cc1`, the Potency entry is “inactive”.

As for `C=CCNC1=C2C[C@@H](C)C[C@H](OC)[C@@H](O)[C@@H](C)C=C(C)[C@H](OC(N)=O)[C@@H](OC)C=CC=C(C)C(=O)NC(=CC1=O)C2=O`, the Potency is 0.662 µM (active).

On to `O=C(Nc1nnc(-c2ccco2)o1)c1cc(-c2ccccc2)nc2ccccc12`, for which the Potency was 23.5 µM (active).

`CC(=O)O[C@H]1C[C@@H]2CC[C@H]3[C@H]4C[C@H]([N+]5(C)CCCCC5)[C@@H](OC(C)=O)[C@@]4(C)CC[C@@H]3[C@@]2(C)C[C@H]1N1CCCCC1`: the Potency entry was “inactive”.

As for `COc1cc2ncnc(Nc3cccc(Br)c3)c2cc1OC`, the Potency is 1.32 µM (active).

Turning to `Cn1c(Nc2ccc(C(F)(F)F)cc2)nc2cc(Oc3ccnc(-c4ncc(C(F)(F)F)[nH]4)c3)ccc21`, the Potency is 18.7 µM (active).

For `C[C@H](NCc1ccc2c(c1)nc(NC(=O)c1ccc(-c3cn[nH]c3)s1)n2CCc1ccccc1)C(C)(C)C`, the Potency was 1.05 µM (active).

Take `COc1cc2c(Nc3ccc(Cl)c(Cl)c3F)ncnc2cc1OCC1C[C@@H]2CN(C)C[C@H]2C1`: the Potency was 14.8 µM (active).

Turning to `c1ccc(CNc2nc(NCc3ccccc3)c3ccccc3n2)cc1`, the Potency is 23.5 µM (active).

For the molecule `C=CC[C@@H]1C=C(C)C[C@H](C)C[C@H](OC)[C@H]2O[C@@](O)(C(=O)C(=O)N3CCCC[C@H]3C(=O)O[C@H](C(C)=C[C@@H]3CC[C@H](O)[C@H](OC)C3)[C@@H](C)[C@@H](O)CC1=O)[C@@H](C)C[C@@H]2OC`, the Potency is 2.64 µM (active).

As for `N#Cc1c(NC(=O)c2cccc3ccccc23)sc2c1CCCC2`, the Potency is 0.209 µM (active).

As to `C=Cc1c(C)c2cc3nc(cc4[nH]c(cc5nc(cc1[nH]2)C(C)=C5CCC(=O)O)c(CCC(=O)OC)c4C)[C@@]1(C)C3=CC=C(C(=O)OC)[C@H]1C(=O)OC`, the Potency is 0.662 µM (active).

For `CCCCCCCCCCCCc1ccc(S(=O)(=O)Nc2nncs2)cc1`, the Potency result was “inactive”.

On to `N#Cc1ccc(COC[C@H]2O[C@@H](n3c(NCc4ccc(Cl)c(Cl)c4)nc4c(N)ncnc43)[C@@H](O)[C@@H]2O)cc1`, for which the Potency was 13.2 µM (active).

`CN(C)CC[C@H](c1ccc(Cl)cc1)c1ccccn1`: the Potency entry is “inactive”.

Take `COc1cc(O)c2c(c1)C1OC1C[C@H](O)[C@H](O)C(=O)C=CC[C@H](C)OC2=O` (stereo partly drawn): the Potency was 3.32 µM (active).

On to `Cc1ccc2nc(NCCN)c3ncc(C)n3c2c1`, for which the Potency was 3.32 µM (active).

For the molecule `CN(N=O)C(=O)N[C@H]1C(O)OC(CO)[C@@H](O)[C@H]1O` (stereo partly drawn), the Potency entry is “inactive”.

Consider `O=c1c(O)c(-c2ccc(O)c(O)c2)oc2cc(O)ccc12`, for which the Potency is 20.9 µM (active).

Turning to `NC[C@H]1O[C@H](O[C@H]2[C@@H](O)[C@@H](O[C@H]3O[C@H](CO)[C@@H](O)[C@H](N)[C@@H]3O)[C@H](N)C[C@@H]2N)[C@H](N)C[C@H]1O`, the Potency entry was “inactive”.

`CC(C)[C@H](CO)Nc1nc(Nc2cccc(Cl)c2)c2ncn(C(C)C)c2n1`: the Potency was 16.6 µM (active).

For `CC(C)OC(=O)[C@H](C)N[P@](=O)(OC[C@H]1O[C@@H](n2ccc(=O)[nH]c2=O)[C@](C)(F)[C@H]1O)Oc1ccccc1`, the Potency entry was “inactive”.

Consider `Cc1cnn(C)c1C(=O)Nc1cc(Nc2ccc3c(C=Cc4ccccn4)n[nH]c3c2)ccc1F`, for which the Potency is 20.9 µM (active).

As to `CCOC(=O)N1CCN([N+]([O-])=NOc2ccc([N+](=O)[O-])cc2C#N)CC1`, the Potency was 0.743 µM (active).

Turning to `CCCc1nc(C(C)(C)O)c(C(=O)O)n1Cc1ccc(-c2ccccc2-c2nn[nH]n2)cc1`, the Potency result is “inactive”.

As to `COc1cc(OC)cc(-c2ccc3ncc4ccc(=O)n(-c5ccc(N6CCNCC6)c(C(F)(F)F)c5)c4c3c2)c1`, the Potency is 4.69 µM (active).

Consider `Cc1cnc(Nc2ccc(N3CCN(C)CC3)cc2)nc1Nc1cccc(S(=O)(=O)NC(C)(C)C)c1`, for which the Potency is 16.6 µM (active).

For the origin of these results see PubChem BioAssay (NCATS).
